# A selection: hits, their analogues and other compounds. The true share with any hit is near 2.2%.
# APP transl inh = inhibitors of APP translation via 5'UTR reporter, primary screen, APP 5'UTR luciferase, SH-SY5Y cells. SH-SY5Y APP 5'UTR-luciferase reporter, luminescence. inhibition, % at 2 µM. 0.82% of 190,000 active;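 active = inhibition above a set limit, derived from the sample mean plus 3 SD, cut at about 45% in these data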
# aSyn 5UTR inh = MLPCN primary screen, SNCA 5' untranslated region; alpha-synuclein 5'UTR reporter, inhibitor activity; inhibition, % (tested at 7.5 µM); 0.82% of 300,000 active; AID 1813, 2009; in the data active = inhibition above about 60%;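 also: H4 neuroglioblastoma cells stably carrying SNCA 5'UTR luciferase fusion; 0% = DMSO wells and 100% = positive control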
# BaF3 tox = parental Ba/F3 cell viability inhibition, counter-screen for JAK2V617F inhibitor project, murine pro-B, CellTiter-Glo luminescence. inhibition, % at 5.6 µM. CellTiter-Glo ATP luminescence. 1.1% of 220,000 active;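 active = inhibition above a per-campaign cutoff, the mean inhibition of all tested compounds plus 3 SD, cut at about 27% in these data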;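 also: 0% = DMSO wells and 100% = JAK Inhibitor I control wells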
# Ba/F3 V617F tox = reduced viability of JAK2V617F-dependent Ba/F3 cells, primary screen, JAK2V617F inhibitor project, cell-based, Ba/F3 EpoR-JAK2V617F, luminescence. ATP luminescence. inhibition, % at 5.6 µM. 1.1% of 220,000 active. AID 1446, 2008;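 active = inhibition above the campaign mean plus 3 SD over all tested compounds, cut at about 24% in these data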;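 also: cytokine-independent growth of Ba/F3 cells driven by EpoR plus mutant JAK2; 0% = DMSO-treated cells and 100% = JAK inhibitor I control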
# IEC-6 cytotox = cytotoxicity in IEC-6 intestinal epithelial cells, primary screen, cytotoxicity control for KLF5 inhibitor project, cell-based, luminescence; IEC-6 cytotoxicity, luminescence viability; inhibition, % at 5 µM; 0.78% of 290,000 active;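 also: 0% = plate median of test compound wells and 100% = cytotoxic reference compound wells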
# KLF5 inh = KLF5 expression inhibitors, primary screen, DLD-1 cells, luminescence; inhibition, % at 5 µM; DLD-1 KLF5 promoter-luciferase reporter; 0.23% of 290,000 active;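 active = inhibition above a per-plate limit of that plate's mean compound inhibition plus 3 SD, cut at about 60% in these data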;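 also: 0% = DMSO wells and 100% = LY294002 at 200 µM; higher means less KLF5 promoter-driven luciferase light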
# IEC-6 tox confirm = cytotoxic compounds in IEC-6 epithelial cells, confirmation, cytotoxicity control, cell-based, luminescence; inhibition, % at 5 µM; IEC-6 rat intestinal epithelial viability; shares compounds with IEC-6 cytotox; 63% of 1,900 active; AID 1907, 2009;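 also: 0% = vehicle and 100% = reference cytotoxic drug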
# * hit, by the source's call; · = no result given. Rule as the data show it, unless noted: active = inhibition above about 22%; inactive = the rest.
SMILES,APP transl inh,aSyn 5UTR inh,BaF3 tox,Ba/F3 V617F tox,IEC-6 cytotox,KLF5 inh,IEC-6 tox confirm
CCc1c(C)nc2ncnn2c1NCCc1ccc(OC)c(OC)c1,7.8,7.2,7.4,-1.3,0.6,-12.4,·
CC1CCCN(S(=O)(=O)c2cc3c4c(c2)C(C)C(=O)N4CCC3)C1 (centres undefined),·,3.4,·,·,0.6,-6.8,·
Cc1cc(C)nc(SCc2cnc(C)nc2N)n1,-1.6,2.7,3.2,2.6,-3.1,-15.4,·
CCNS(=O)(=O)c1ccc(CCC(=O)N2CCC(C)CC2)cc1,·,19.6,·,·,-10.3,-24.9,·
COc1ccc(NC2CCCN(C(=O)c3cc(CC(C)C)nc(N)n3)C2)cc1 (centres undefined),·,10.3,·,·,-2.1,-46.2,·
O=C(Nc1nc2cc3c(cc2s1)OCCO3)c1ccc([N+](=O)[O-])o1,·,-301.1,·,·,89.7*,-74.8,24.5*
O=[N+]([O-])c1cc(CN2CCOCC2)c2cccnc2c1O,5.2,·,7.8,4.7,-6.3,-1.1,·
CCOCCCNC(=O)c1cc(-c2cccnc2)nc2ccc(S(=O)(=O)N3CCC(C)CC3)cc12,·,8.1,·,·,24.4*,-49.0,0.6
Cc1cc(-c2nnc3n2N=C(c2ccc(-c4ccccc4)cc2)CS3)n[nH]1,-26.5,-17.5,5.1,0.9,-2.8,-14.7,·
O=C(N/N=C(\c1ccccc1)c1ccccn1)c1ccccc1Cl,·,67.5*,·,·,95.1*,53.3,58.4*
CC(CCN1CCN(c2ccccc2)CC1)c1ccccc1 (centres undefined),·,-8.5,·,·,-4.9,-36.8,·
Cc1ccc(C=Nc2ccccc2C(=O)Nc2ccccc2)cc1,18.8,-77.2,6.7,-0.1,0.1,-27.6,·
CCOc1ccc(-c2cc(C(=O)N/N=C(\C)c3cccnc3)c3ccccc3n2)cc1,·,-91.7,·,·,36.2*,-19.4,10.7
COc1cc(/C=N/Nc2snc(SC)c2C#N)cc(OC)c1OC,8.3,9.2,4.7,4.4,26.2*,-6.4,49.3*
Cn1c(-c2ccccc2)c(/C=N/NC(=O)c2cccnc2)c2ccccc21,-4.3,-15.8,6.0,0.3,9.3,-44.6,·
O=C(N/N=C/c1c(-c2ccccc2)[nH]c2ccccc12)c1cccnc1,-32.0,-33.9,55.3*,64.0*,58.2*,13.3,22.8*
C/C(=N\S(=O)(=O)c1ccc(C)cc1)N1CCN(S(=O)(=O)c2ccccc2)C1,-7.5,4.4,-0.5,-0.5,-0.1,-22.3,·
CCCN1C(=O)C(O)(c2c(C)[nH]c3ccccc23)c2ccccc21 (centres undefined),·,7.6,-2.7,-4.1,0.8,6.6,·
COc1ccc(NC2=C(NC(C)=O)C(=O)c3ccccc3C2=O)cc1,·,18.4,·,·,43.5*,-12.8,13.8
COc1ccccc1NC(=O)N1CCC(c2nc3cc(C)c(C)cc3[nH]2)CC1,57.8*,74.3*,81.1*,83.1*,82.0*,47.0,58.8*
O=C(O)c1nn(CCOc2c(Cl)cccc2Cl)c(=O)c2ccccc12,·,-5.1,·,·,39.7*,29.3,17.7
Cc1cc(=O)[nH]c(N/N=C/c2cccc(Br)c2)n1,·,-24.5,·,·,1.6,-40.9,·
O=C(NNC1=Nc2ccccc2SC1)c1ccc(F)cc1,·,42.6,0.9,-1.7,10.4,-1.4,·
CCOC(=O)c1ccc2c(c1)n(CCO)c(C)[n+]2CC,7.1,14.4,5.6,1.0,-0.9,-24.4,·
COC(=O)c1c(C)[nH]c(C(=O)N2CCN(c3ccc(OC)cc3)CC2)c1C,7.3,-43.4,9.0,1.1,-0.7,-33.8,·
SMILES,APP transl inh,aSyn 5UTR inh,BaF3 tox,Ba/F3 V617F tox,IEC-6 cytotox,KLF5 inh,IEC-6 tox confirm
O=C(CCOc1ccccc1)Nc1ccnn1C1CCN(CCc2ccccc2)CC1,·,3.3,·,·,-7.3,-18.4,·
O=C(O)c1ccc(N/N=C/c2ccc(-c3ccc(Br)cc3)o2)cc1,·,-25.3,·,·,28.0*,-27.2,27.9*
COC(=O)Cn1c2ccc(Cl)cc2c2nc(C)sc21,·,-44.8,-2.5,-2.8,-4.1,-7.5,·
Cc1nc2ncccn2c1-c1csc(Nc2ccc(O)cc2)n1,12.8,-66.7,77.4*,82.4*,25.0*,-80.0,6.8
COc1cccc(C2(O)CCN(C(=O)C(C)C)CC2)c1,·,2.8,5.0,-2.8,9.7,5.1,·
NNC(=O)c1[nH]c2ccc([N+](=O)[O-])cc2c1-c1ccccc1,·,-0.7,·,·,91.3*,-3.0,-3.0
O=C(N/N=C/c1ccccn1)c1ccc(Cl)c(Cl)c1,·,-20.3,·,·,22.5*,-4.3,11.4

# Source: PubChem BioAssay (several laboratories)
